From PubChem BioAssay
Hits are enriched below; roughly 7.3% of the tested compounds scored in any of these assays.
Vaccinia mCherry: vaccinia inhibition (mCherry reporter). 310,000 tested, 0.63% active. Potency, µM (titrated, usually from 36.5 µM), usual class: inhibitors. Vaccinia virus mCherry reporter infection, fluorescence; calls by dose curve; tested in A549 cells; also: nearly all actives have a fitted effect of over 35% in size
HCV inh: inhibitors of hepatitis C virus infection; Huh7.5.1 HCVcc-Cre infection, luciferase reporter, 44 h; Potency, µM (top dose mostly 41.8 µM), hits mostly inhibitors; 340,000 tested, 3.4% active; AID 651820; active = well fitted inhibition curve with a large enough effect; inconclusive = small, poorly fitted or top-dose-only effect, or another doubt; inactive = no such curve, though single readings can be large or run the other way
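1,000 cells/well; 4 h culture; + compound; + HCVcc-Cre (~0.5 moi); 44 h; luciferase substrate, RT 15 min; read 15 sec.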
FMDV antiviral: blocks foot and mouth disease virus; FMDV antiviral cell-based qHTS; Potency, µM (top dose mostly 57.9 µM), usual class: inhibitors; 410,000 tested, 1.2% active; AID 1159524; calls by dose curve; tested in HEK293T cells; also: read-out not given here; nearly all actives have a fitted effect of over 45% in size
HCMV inh: blocks human cytomegalovirus replication. HFF cells, HCMV-luciferase reporter, 72 h; active compounds read low. activity change, negative = inhibition, % at 57.5 µM. 410,000 tested, 4.5% active; in the data active = activity change below about -60%; inconclusive = no clear call, values can overlap the other calls; inactive = above about -39%
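After 16 h attachment at 37C, HFF cells received test compound and HCMV-luciferase (1 PFU/cell); reporter luminescence read 72 h later, data normalized against buffer-only and known inhibitor Salinomycin.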
VACV Venus inh: inhibitors of vaccinia virus (Venus reporter) | Vaccinia virus Venus reporter expression, fluorescence | Potency, µM (titrated, usually from 36.5 µM), hits mostly inhibitors | 330,000 tested, 0.46% active; calls by dose curve; tested in A549 cells; also: nearly all actives have a fitted effect of over 30% in size
Numbers stand for hits; – = inactive; ? = inconclusive; · = no result shown; ! = repeats disagree.

SMILES	Vaccinia mCherry	HCV inh	FMDV antiviral	HCMV inh	VACV Venus inh
C#CCOCCOCCOCCNc1nc(N2CCOCC2)nc(N2CCN(C(=O)CCCCCCCCCCNC(=O)[C@H](CO)n3cc(CCCCCN)nn3)CC2)n1	–	–	–	–	–
CCc1ccc(NC(=O)Cn2c(=O)n(CCC(=O)NCCc3ccc(Cl)cc3)c(=O)c3ccccc32)cc1	–	·	–	–	–
COC(=O)c1ccc(CCc2cc(O)ccc2O)cc1	?	4µM	–	·	–
COc1ccc(-c2cc(NC=O)c3ncc(-c4cccc(C(=O)NCCN(C)C)c4)n3c2)cc1	–	·	–	-65.6	–
Cc1ccc(CNC(=O)CCC(=O)N2CC3CCCN3c3ccccc32)cc1 (stereo unspecified)	–	·	–	–	–
O=C(O)c1ccccc1C=NN=C1c2ccccc2-c2ccccc21	–	–	–	–	–
COc1ccc(C(=O)COC(=O)c2ccc(NC(=O)c3ccccc3)cc2)cc1	·	10µM	–	–	·
Cc1ccc(S(=O)(=O)N2CCCCC2)cc1NC(=O)Cn1ncc(Cl)c(Cl)c1=O	·	0.708µM	20µM	-96.7	·
COc1ccc(N2CC(NC(=O)c3ccc(S(=O)(=O)N4CCOCC4)cc3)CC2=O)cc1OC (stereo unspecified)	–	·	–	–	–
Cc1ccn2c(c1)nc(=O)c1cc(S(=O)(=O)N3CCC(C)CC3)c(Cl)cc12	–	·	–	–	–
Cc1cccc(NC(=O)Nc2ccc(C#N)cc2)n1	?	–	–	-84	?
CCN(CC)C(=O)CSc1nc2cc3c(cc2c(=O)n1Cc1ccco1)OCO3	–	10µM	–	–	–
Cc1ccc(/C=C2\SC(=S)N(CCCC(=O)NC3CCCC3)C2=O)cc1	–	–	16µM	-61	–
CCCCNC(=O)[C@@H]1CC=C[C@@H]2CCN(CCCC)C(=O)[C@@H]21	–	·	·	·	–
Cc1cc(N)ncc1[N+](=O)[O-]	–	–	–	–	–
Cc1cc(C)cc(OCC(=O)N/N=C/c2ccc([N+](=O)[O-])o2)c1	?	11µM	–	?	?
Cc1cccc(OCc2n(CC(=O)OC3CC(C)CCC3C(C)C)c3ccccc3[n+]2C)c1 (stereo unspecified)	?	–	?	·	–
Cc1cccc(C)c1OCc1cc(C(=O)N2CCN(C3CCCC3)CC2)no1	–	·	–	–	–
COC(=O)c1sc2nc(CN3CCN(c4ccc(OC)cc4)CC3)[nH]c(=O)c2c1C	–	–	–	-80	–
Cc1nc2ccccc2n1Cc1ccccc1Br	–	?	?	?	–
COC(=O)c1c(NC(=O)CS(=O)(=O)c2ccc(C)cc2)sc2c1CCCCC2	–	·	–	?	–
COc1ccc(C(=O)NCCc2ccc(Cl)cc2)cc1S(=O)(=O)N1CCCCC1C (stereo unspecified)	·	8.9µM	–	?	·
CCN(CC)S(=O)(=O)c1ccc(N2CCN(CCOc3ccc(OC)cc3)CC2)nc1	?	?	–	-77	–
COC(=O)c1[nH]c2ccccc2c1NC(=O)CN1CCN(c2cccc(Cl)c2)CC1	·	?	14µM	?	–
C=C(c1ccccc1)[C@H](C#N)C1CCCC1	·	·	·	–	·
SMILES	Vaccinia mCherry	HCV inh	FMDV antiviral	HCMV inh	VACV Venus inh
CC(C)(C)c1ccc(C(=O)Nc2nnc3n2CCS3)cc1	–	·	–	-84.2	–
CC(=O)[C@@]1(O)CC[C@H]2[C@@H]3C=C(Cl)C4=CC(=O)[C@@H]5C[C@@H]5[C@]4(C)[C@H]3CC[C@@]21C	–	·	–	·	–
Cc1c(CN2CCC(C(=O)Nc3ccc(Oc4ccccc4)nc3)CC2)cnn1C	·	–	–	?	·
COc1ccc2c(c1)[C@H]1[C@H](CO2)[C@H](c2ccccc2)[C@]2(C)C(=O)Nc3cc(OC)c(OC)cc3C(=O)N12	?	10µM	–	?	?
CCOc1ccccc1NC(=O)Cn1nnc(C(=O)NCc2ccco2)c1N	?	–	–	-90	?
O=C(CSc1nnc(-c2ccc(F)cc2)c2ccccc12)Nc1c(F)cccc1F	·	–	–	-83.2	·
COC(=O)C1=C(c2ccc(-c3ccccc3)c(F)c2)C[C@@H]2CC[C@H]1N2C(=O)N1CCCC1	22.4µM	2.82µM	–	-72.2	?
CCCCN(C)C(=O)c1ccc2c(c1)N(Cc1cccc(F)c1)C(=O)c1ccccc1S2	–	·	–	–	–
C=CC[C@@H](CC(=O)N[C@H](CO)Cc1ccccc1)C(=O)N[C@H](COC(=O)[C@@H](CC=C)CC(=O)OC(C)(C)C)Cc1c[nH]c2ccccc12	22µM	?	?	–	13µM
CS(=O)(=O)c1ccc(C(=O)OCC(=O)N2CCc3ccccc32)cc1[N+](=O)[O-]	–	·	·	·	–
S=C(Nc1ccccc1)Nc1ccc(OCc2ccc(Cl)cc2Cl)cc1	·	?	0.32µM	-80	·
OC(c1ccc(F)c(F)c1)c1ncc(-c2ccc(F)cc2)[nH]1 (stereo unspecified)	–	·	–	–	–
Cc1ccc(CNC(=O)c2oc3ccc(S(=O)(=O)N4CCC(C)CC4)cc3c2C)cc1	–	·	?	–	–
CC(C)OCCCNC(=O)CN1C(=O)COc2ccc(S(=O)(=O)N3CCOCC3)cc21	–	·	–	–	–
COc1ccc(N2CCN(C3CCCN(S(=O)(=O)c4ccc(C)cc4C)C3)CC2)cc1 (stereo unspecified)	·	8.91µM	–	-73.1	·
N#CCc1ccc(NC(=O)/C=C/c2ccc([N+](=O)[O-])o2)cc1	7.08µM	?	?	·	?
COc1ccc2c(c1)[C@H]1[C@H](CO2)[C@H](c2ccccc2)[C@]2(C)C(=O)Nc3ccc(Cl)cc3C(=O)N12	?	?	?	–	?
COc1ccccc1NC(=O)CSc1nc2ccccc2c2nc(-c3ccccc3)nn12	–	·	–	–	–
C=CC[C@@H](CC(=O)N[C@H](CO)Cc1ccccc1)C(=O)N[C@@H](C)COC(=O)[C@@H](CC=C)CC(=O)OC(C)(C)C	–	–	–	-60	–
Cc1ccc(Cl)cc1N1CCN(C(=O)CSc2nnc3n2C(C)(C)Cc2ccccc2-3)CC1	·	?	12.6µM	–	·
CN(C)S(=O)(=O)c1cc(C(=O)NCc2ccccc2)c(Cl)cc1Cl	·	13µM	–	–	·
O=C1CCN(S(=O)(=O)c2ccc(Cl)cc2)C(c2ccccc2)C1 (stereo unspecified)	·	·	·	–	·
CCCn1c2ccccc2c2cnn(CC(=O)NCCc3cc(OC)ccc3OC)c(=O)c21	–	·	–	–	–
O=S(=O)(c1ccccc1)c1nc(Nc2cccc(O)c2)sc1Cl	–	?	–	-67	–
Cc1cccc(NC(=O)CN2CCN(C(=O)c3ccc(-c4nc5ccccc5s4)o3)CC2)c1C	–	?	–	–	–
SMILES	Vaccinia mCherry	HCV inh	FMDV antiviral	HCMV inh	VACV Venus inh
O=C(/C=C/c1ccc([N+](=O)[O-])cc1)Nc1cccc(S(=O)(=O)NC2=NCCCCC2)c1	–	25µM	?	–	?
COc1ccc(NC(=O)c2oc3ccccc3c2NC(=O)C23CC4CC(CC(C4)C2)C3)c(OC)c1	–	·	–	–	–
Cc1ccc(OCC(=O)NN=C2c3ccccc3-c3ccccc32)cc1	·	14.1µM	–	–	·
COc1ccccc1CNC(=O)C1CCN(S(=O)(=O)c2c(C)noc2/C=C/c2cccs2)CC1	–	·	–	?	–
O=C1SCCN1N=Cc1ccc([N+](=O)[O-])o1	?	22µM	–	–	?
O=C(NCCOc1nc(N2CCCCC2)nc(N2CCOCC2)n1)Nc1ccccc1	–	8.9µM	–	-77	–
O=C(Nc1nc(-c2ccccc2)cs1)c1ccc(N2CCOCC2)c([N+](=O)[O-])c1	?	3.55µM	?	·	?
